# PubChem BioAssay AID1053117 (Broad Institute, 2014)
# Entries with a potency or affinity are not part of this list. The source made the active and inactive calls.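 The calls were made as follows: active = compounds lowering cell ATP signal with a fitted half-effect dose at most twice the top valid dose; inconclusive = flat curve with 30 to 70% signal loss, or bad fit; inactive = wrong direction, flat within 30%, or weaker than limit.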
# Assay: HEK293 cell cytotoxicity, dose response, cytotoxicity control, cherry-picks, set 5 (AID 1053117);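 also: more negative means greater loss of ATP signal and more cytotoxicity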
# Details: HEK293T viability, CellTiter-Glo ATP luminescence, 72 h; series mostly up to 26 µM
row,Compound,outcome
1,NC(=O)C1=C[C@H](c2coc3ccccc3c2=O)C[C@H](OCCCCO)O1,inactive
2,C[C@@H]1CN([C@@H](C)CO)C(=O)c2cc(NC(=O)CCCN(C)C)ccc2O[C@@H]1CN(C)Cc1ccc(-c2ccccc2)cc1,inactive
3,C[C@@H]1CN([C@@H](C)CO)C(=O)c2cccc(NC(=O)Nc3ccc(C(F)(F)F)cc3)c2O[C@H]1CN(C)C(=O)Nc1cccc2ccccc12,inactive
4,Cc1ccc(S(=O)(=O)N2CC[C@@H]3[C@H](CO)Nc4ccc(-c5cccc(C(=O)N(C)C)c5)cc4[C@@H]32)cc1,inactive
5,Cc1ccc(S(=O)(=O)N2CC[C@@H]3[C@@H](CO)Nc4ccc(-c5cccc(C(=O)N(C)C)c5)cc4[C@@H]32)cc1,inactive
6,S=C(NCC1CCCO1)Nc1ccc(Cl)cc1Cl (stereo not drawn),inactive
7,COC(=O)C[C@H]1CC[C@H]2[C@@H](COc3ccc(NC(=O)Cc4cccs4)cc3C(=O)N2C)O1,inactive
8,CC(C)Cc1nnc(NC(=O)CSc2nc(N)cc(=O)[nH]2)s1,inactive
9,Cc1c(NC(=O)c2ccc3nsnc3c2)cccc1[N+](=O)[O-],inactive
10,C[C@H](O)C#Cc1ccc2c(c1)O[C@H](CN(C)C)[C@@H](C)CN([C@H](C)CO)S2(=O)=O,inactive
11,Cc1ccc(N(CC(=O)NCc2ccco2)S(=O)(=O)c2ccccc2)cc1,inactive
12,C[C@H]1CN([C@@H](C)CO)C(=O)c2cc(-c3ccccc3)cnc2O[C@@H]1CN(C)Cc1ccccc1,inactive
13,Cc1ccc(S(=O)(=O)N2CC3(C)CN(S(=O)(=O)c4ccc(C)cc4)CC(C)(C2)C3=O)cc1,inactive
14,CCc1nc2c(OCCc3cccc(OC)c3)cccn2c1N(C)C(=O)c1ccc(C)cc1,inactive
15,N#C[C@@H]1[C@@H](c2ccccc2C2=CCCCC2)[C@H](CO)N1S(=O)(=O)c1ccccc1,inactive
16,C[C@@H]1CN([C@H](C)CO)C(=O)c2cc(-c3ccccc3)cnc2O[C@@H]1CN(C)C(=O)c1cccc(F)c1,inactive
17,O=C(Nc1cc(Sc2nc3ccccc3s2)cc([N+](=O)[O-])c1)c1ccccc1F,inactive

row,Compound,outcome
1,C[C@H](CO)N1C[C@H](C)[C@H](CN(C)C(=O)Nc2cccc3ccccc23)Oc2c(NC(=O)Nc3ccc(C(F)(F)F)cc3)cccc2C1=O,inactive
2,Cc1ccc(O)c(-c2cc(-c3cccc(Br)c3)n[nH]2)c1,inactive
3,C[C@H](CO)N1C[C@H](C)[C@H](CN(C)Cc2ccc(-c3ccccc3)cc2)Oc2ccc(NC(=O)C3CCCCC3)cc2C1=O,inactive
4,Cn1cc([N+](=O)[O-])c(C(=O)Nc2cc(Oc3ccccc3)cc([N+](=O)[O-])c2)n1,inactive
5,CC(C)(C)[S@@](=O)N1Cc2cc(C(=O)NCc3ccccc3F)nc(-c3cccc(-c4cncnc4)c3)c2[C@H]1CCO,inactive
6,O=C(Nc1ccccc1F)N1C[C@@H]2[C@H](c3ccccc31)[C@@H](CO)N2C(=O)C1CC1,inactive
7,Cc1ccc(CS(=O)Cc2ccc(C(=O)NC3CCCC(C)C3C)o2)cc1 (stereo not drawn),inactive
8,CC(NC(=O)CSc1ccc(S(=O)(=O)N2CCOCC2)cn1)c1ccc(Cl)cc1Cl (stereo not drawn),inactive
9,O=C(c1cccnc1)N1C[C@H]2[C@@H](c3ccccc31)[C@H](CO)N2CC1CCCC1,inactive
10,C[C@H]1CN([C@@H](C)CO)C(=O)c2cc(NC(=O)CCCN(C)C)ccc2O[C@H]1CN(C)Cc1ccc(-c2ccccc2)cc1,inactive
11,C[C@H](O)C#Cc1ccc2c(c1)O[C@@H](CN(C)C)[C@H](C)CN([C@@H](C)CO)S2(=O)=O,inactive
12,Cc1cccc(N2CCN(S(=O)(=O)c3cn(C)cn3)CC2)c1C,inactive
13,O=C(c1cccnc1)N1C[C@@H]2[C@H](c3ccccc31)[C@@H](CO)N2CC1CCCC1,inactive
14,COc1ccc(-c2csc(CCn3nc(C)cc3C)n2)cc1OC,inactive
15,CN1c2ccc(-c3ccccc3)cc2[C@@H]2[C@@H](CCN2C(=O)CN2CCOCC2)[C@H]1CO,inactive
16,CN1c2ccc(-c3ccccc3)cc2[C@@H]2[C@@H](CCN2C(=O)CN2CCOCC2)[C@@H]1CO,inactive
